Measurements taken from PubChem BioAssay (NCI).
Compounds without any hit were thinned out: in the full panel of roughly 83,000, 20% have a hit.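 96-well plates, one dose, 48 hours. Percent growth reported; active if below 10.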 Calls of active or inactive are those of the source.

test system: MDA-MB-435 melanoma; assay: NCI-60 one-dose screen, 48 h (100 = growth as untreated, 0 = no growth, -100 = all killed); conditions: 10 µM unless noted
Description: Growth inhibition of the MDA-MB-435 human Melanoma tumor cell line is measured as a screen for anti-cancer activity. Cells are grown in 96 well plates and exposed to the test compound for 48 hours. Compounds are tested at a single concentration, which is 10^-5 M for most compounds. The reported endpoint is percent growth (GI% or GIPRCNT), where numbers from 0 - 100% represent growth inhibition, and numbers from -100% - 0 represent cell death. For example, a value of 40 represents 60% growth inhibition. A value of 0 means no net growth occurred over the course of the experiment. A value of -40 indicates 40% of cells at the beginning of the experiment died by the end of the experiment. A value of -100 means all cells are dead at the end of the experiment.
NCI-60 Human Tumor Cell Lines Screen was performed using the standard one-dose NCI protocol, which is described in more detail at https://dtp.cancer.gov/discovery_development/nci-60/default.htm.
Compounds with GIPRCNT values below 10 were considered active. Activity score was based on GIPRCNT using the following formula: […]
Score is 0 for GIPRCNT values of 100 or above, 50 for GIPRCNT values of 0, and 100 for GIPRCNT values of -100.

| Structure (SMILES) | growth |
| --- | --- |
| COC(=O)[C@]12CC[C@@H](C)[C@H](C)[C@@H]1C1=CC[C@@H]3[C@@]4(C)C=C(O)C(=O)C(C)=C4CC[C@@]3(C)[C@]1(C)CC2 | 49% (inactive) |
| O=S(=O)(NCCNc1cc(-c2cn(-c3ccccc3)nc2-c2cccc(O)c2)ccn1)c1cccc(F)c1 | 43.5% (inactive) |
| CCNCCCn1c2c(c3ccc([N+](=O)[O-])cc3c1=O)C(=O)c1cc(OC)cnc1-2 | -54.4% (active) |
| Cc1ccc(-c2nc([P+](c3ccccc3)(c3ccccc3)c3ccccc3)c(N3C[C@H]4C[C@H](C3)c3cccc(=O)n3C4)o2)cc1 | 44.4% (inactive) |
| O=C1NC(=Nc2ccc(S(=O)(=O)Nc3nccs3)cc2)S/C1=C\c1coc2ccccc2c1=O | 124% (inactive) |
| CC1(c2ccccc2)OC1C(=O)O (stereo not given) | 98.7% (inactive) |
| O=S(=O)(NCCNc1cc(-c2cn(-c3ccccc3)nc2-c2cccc(O)c2)ccn1)c1ccc(Cl)cc1 | 23.3% (inactive) |
| COC(=O)[C@@H]1[C@H]2C[C@H]3c4[nH]c5cc(OC)ccc5c4CCN3C[C@@H]2C[C@H](OC(=O)/C=C/c2ccnc(OC)c2)[C@H]1OC | 97.5% (inactive) |
| COc1ccc(C2C(C#N)=C(N)Oc3c2sc2c(F)cccc32)cc1 (stereo not given) | -23.9% (active) |
| Cn1c(=O)c2c(nc(N3CCCC3)n2C)n(C)c1=O | 107% (inactive) |
| COc1ccc(O)c(-c2cc(-c3ccc(Cl)cc3)c(C#N)c(=O)[nH]2)c1 | 5.98% (active) |
| C/C(=N\Nc1cc(C)c2cc(C)ccc2n1)c1ccccn1 | -89.4% (active) |
| C/C(=N/NC(N)=S)C(=O)O | 85.8% (inactive) |
| Nc1ccccc1NC(=O)c1ccc(CN2CCC/C(=C\c3ccccn3)C2=O)cc1 | -42.7% (active) |
| Cn1cc(-c2nc(-c3c[nH]c4ncccc34)cs2)c2ccccc21 | 36.5% (inactive) |
| CC(=O)O[C@@H]1CCN2C(=O)N(C)c3ccccc3[C@@H]2C1 | 107% (inactive) |
| C=C(C)[C@@H]1CC[C@]2(CN)CC[C@]3(C)[C@H](CC[C@@H]4[C@@]5(C)CCC(=O)NC(C)(C)[C@@H]5CC[C@]43C)[C@@H]12 | 92.7% (inactive) |
| Cc1nn2c(-c3nc4cc(Cl)c(Cl)cc4[nH]3)c(-c3ccc(F)cc3)nc2s1 | 26.6% (inactive) |
| O=C1C(=O)N(CCCCn2cc(-c3ccccc3)nn2)c2ccccc21 | 108% (inactive) |
| NC1=NN(c2ccccc2)C(=O)/C1=C/c1ccc(Cl)cc1 | 105% (inactive) |

| Structure (SMILES) | growth |
| --- | --- |
| O=C(N/N=C\c1ccccc1O)C1CC1 | 112% (inactive) |
| O=C(NC1=CC(=O)c2ccccc2C1=O)c1ccccc1 | 2.96% (active) |
| COC(=O)[C@]12CC[C@@H](C)[C@H](C)[C@@H]1C1=CC[C@@H]3[C@@]4(C)C[C@@H](OC(C)=O)[C@H](O)[C@@](C)(CO)[C@@H]4[C@H](O)C[C@@]3(C)[C@]1(C)CC2 | -96.4% (active) |
| CC(C)=CCC[C@](C)(O)[C@H]1CC[C@]2(C)[C@@H]1CC[C@@H]1[C@@]3(C)C/C(=C/c4ccc(Br)cc4)C(=O)C(C)(C)[C@@H]3CC[C@]12C | 95.3% (inactive) |
| O=[N+]([O-])c1cc(S(=O)(=O)c2ccc(F)c([N+](=O)[O-])c2)ccc1F | 103% (inactive) |
| Nc1c(C(=O)Nc2c(Cl)cccc2Cl)sc2nc3c(cc12)C(=O)CCC3 | -37.7% (active) |
| Cc1cc(N(CCCNc2ccnc3cc(Cl)ccc23)Cc2ccco2)nc(N2CCN(C)CC2)n1 | -5.06% (active) |
| CCCCCCCC(=O)SCC/C=C/[C@@H]1CC(=O)NCc2cccc(n2)CN(Cc2ccc3ccccc3c2)CC(=O)N[C@@H](C(C)C)C(=O)O1 | 37.4% (inactive) |
| COc1ccc(/C=C/C(=O)c2ccc([N+](=O)[O-])cc2)cc1 | 106% (inactive) |
| C=COCCCCCCCCCCCCCCCCCC | 114% (inactive) |
| COC(=O)[C@]12CC[C@@H](C)[C@H](C)[C@@H]1C1=CC(=O)[C@@H]3[C@@]4(C)C[C@@H](O)[C@H](O)[C@@]5(C)COC(=C45)C[C@@]3(C)[C@]1(C)CC2 | -11.3% (active) |
| Cc1nn(-c2ccc(Br)cc2)c2nc3[nH]c(=O)[nH]c(=O)c3nc12 | 99.1% (inactive) |
| COC(=O)C(N)CSC(c1ccccc1)(c1ccccc1)c1ccccc1 (stereo not given) | -58.7% (active) |
| COc1ccc(-n2c(/C=C/c3ccc(O)c(OC)c3)cc(/C=C/c3ccc(O)c(OC)c3)nc2=O)cc1 | 29.6% (inactive) |
| Cc1cc(N(CCCNc2ccnc3cc(Cl)ccc23)Cc2ccco2)nc(Cl)n1 | 72.2% (inactive) |
| N=C(N)c1ccc(-c2ccc(-c3cc(F)cc(F)c3)o2)nc1 | 90.9% (inactive) |
| Nc1c2c(nc3ccc(Cl)cc13)CC(c1ccc(O)cc1)CC2=O (stereo not given) | -38.5% (active) |
| C=C1C(=O)O[C@H]2[C@H]1CC/C(COC(=O)NCc1cc3ccccc3[nH]1)=C\CC[C@@]1(C)O[C@@H]21 | 2.87% (active) |
| Cn1cnc2c1c(=O)n(CCC(=O)Nc1ccc(F)cc1)c(=O)n2C | 108% (inactive) |
| N#C/C(=C\c1ccc(-c2ccc(F)cc2)o1)c1nc(-c2ccco2)cs1 | 102% (inactive) |
